Among the test systems are SR leukemia; RPMI-8226 leukemia; OVCAR-8 ovarian; OVCAR-5 ovarian; OVCAR-4 ovarian; SK-OV-3 ovarian; IGROV1 ovarian; OVCAR-3 ovarian; HS 578T breast; NCI/ADR-RES ovarian.
What all share (assay): NCI-60 one-dose screen, 48 h (100 = growth as untreated, 0 = no growth, -100 = all killed)
Common to all, as to conditions: 10 µM unless noted

This is part of a sample that, as a whole, favours compounds with a hit. Of some 83,000 tested, about 20% had one in any assay.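 The test compound was applied at a single concentration to cells in 96-well plates for 48 hours, and percent growth was recorded.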 Unmarked numbers belong to inactive results. Calls of active or inactive are those of the source. How the source made its calls: active means growth percent below 10; inactive means the rest.

13 molecules from PubChem BioAssay (NCI) can be followed below.

In the case of `CSc1nc2sc3c(c2c(=O)n1-c1ccc([N+](=O)[O-])cc1)CCCCC3`, the growth in the assay on SR leukemia was 85.4%; in the assay with RPMI-8226 leukemia, 99.4%; in the assay on OVCAR-8 ovarian it was 73%; in the assay on OVCAR-5 ovarian, 87.8%; in the assay on OVCAR-4 ovarian, 82.4%; with SK-OV-3 ovarian it was 69.5%. The growth was 84.8% with IGROV1 ovarian, 103% in the assay with OVCAR-3 ovarian, 82.3% in the assay on HS 578T breast and 89.6% in the assay with NCI/ADR-RES ovarian.
As for `CN(C)CCCC1(c2ccc(F)cc2)OCc2cc(-c3cncc4ccccc34)ccc21` (centres undefined), the growth is -3.26% (active) in the assay with SR leukemia; 35.3% in the assay on RPMI-8226 leukemia; 62.7% with OVCAR-8 ovarian; 70.5% in the assay on OVCAR-5 ovarian; 43.9% in the assay with OVCAR-4 ovarian; 59.6% with SK-OV-3 ovarian. In addition, the growth was 22.1% with IGROV1 ovarian, 47% in the assay with OVCAR-3 ovarian, 27.5% in the assay with HS 578T breast and 67% with NCI/ADR-RES ovarian.
Take `O=C(Nc1cc(Cl)ccc1O)c1ccc(Nc2ccnc(C(F)(F)F)c2)cc1`: the growth in the assay on SR leukemia is 23.7%; in the assay with RPMI-8226 leukemia, -6.66% (active); in the assay on OVCAR-8 ovarian, 51.8%; with OVCAR-5 ovarian, 86.4%; in the assay with OVCAR-4 ovarian, 43.3%; in the assay with SK-OV-3 ovarian it was 64.1%. The results for the growth with IGROV1 ovarian, in the assay with OVCAR-3 ovarian and in the assay with HS 578T breast were 36%, 14.3% and 49.9%, respectively.
On to `C#CCOc1cccc(Nc2ncnc3ccc(NC(=O)CCl)cc23)c1`, for which the growth was -42.1% (active) in the assay with SR leukemia; -50.9% (active) in the assay on RPMI-8226 leukemia; -4.18% (active) in the assay on OVCAR-8 ovarian; -70.1% (active) in the assay on OVCAR-5 ovarian; -33.9% (active) in the assay with OVCAR-4 ovarian; 20.1% with SK-OV-3 ovarian. The figures for the growth in the assay on IGROV1 ovarian, with OVCAR-3 ovarian and with HS 578T breast were -57.2% (active), -74.8% (active) and 24.5%, respectively.
As to `COc1ccc(N2CCC(=O)NC2=S)cc1`, the growth in the assay on SR leukemia was 116%; in the assay on RPMI-8226 leukemia, 105%; in the assay on OVCAR-8 ovarian, 106%; with OVCAR-5 ovarian, 102%; in the assay on OVCAR-4 ovarian, 106%; in the assay with SK-OV-3 ovarian, 103%. For the same molecule, the growth was 108% with IGROV1 ovarian, 109% with OVCAR-3 ovarian and 98.7% in the assay with HS 578T breast.
Take `N#CC1C=CN(CC(N)=O)c2ccc3cccnc3c21` (centres undefined): the growth is 85.1% with SR leukemia; 90% with RPMI-8226 leukemia; 98.1% with OVCAR-8 ovarian; 98.9% in the assay on OVCAR-5 ovarian; 98.6% with OVCAR-4 ovarian; 97.1% with SK-OV-3 ovarian. For the same molecule, the growth in the assay with IGROV1 ovarian is 101%; with OVCAR-3 ovarian, 109%; in the assay with HS 578T breast, 96.2%; in the assay with NCI/ADR-RES ovarian it was 105%.
For the molecule `CC1=Nc2cnc(Nc3ccc(OCCN4CCCCC4)cc3)nc2Nc2ccccc21`, the growth in the assay with SR leukemia was 33.7%; in the assay on RPMI-8226 leukemia, 62.7%; in the assay on OVCAR-8 ovarian, 72.9%; in the assay on OVCAR-5 ovarian, 70.7%; in the assay with OVCAR-4 ovarian, 53%; in the assay on SK-OV-3 ovarian, 34.8%. Besides, the growth in the assay on IGROV1 ovarian is 14.7%; in the assay with OVCAR-3 ovarian, 68.9%; with HS 578T breast, 33.6%; in the assay with NCI/ADR-RES ovarian it was 69.8%.
On to `O=C(O)c1ccc(-n2cc(/C=N/Nc3ccc(F)cc3)c(-c3cc4ccccc4oc3=O)n2)cc1`, for which the growth was 51.9% in the assay with SR leukemia; 90.4% with RPMI-8226 leukemia; 84.5% in the assay with OVCAR-8 ovarian; 82.4% in the assay with OVCAR-5 ovarian; 91.1% in the assay with OVCAR-4 ovarian; 94.1% with SK-OV-3 ovarian. For the same molecule, the growth was 74% in the assay with IGROV1 ovarian, 82.4% in the assay on OVCAR-3 ovarian, 95.3% with HS 578T breast and 77.9% with NCI/ADR-RES ovarian.
For the molecule `COc1cnc2c(c1)C(=O)c1c-2n(CCCNCCO)c(=O)c2ccncc12`, the growth in the assay with SR leukemia was -4.25% (active); with RPMI-8226 leukemia, -4.03% (active); in the assay with OVCAR-8 ovarian, -6.28% (active); in the assay with OVCAR-5 ovarian, -0.667% (active); with OVCAR-4 ovarian it was -4.81% (active); with SK-OV-3 ovarian, 6.1% (active). The growth is 15.6% in the assay on IGROV1 ovarian, 8.44% (active) with OVCAR-3 ovarian and 23.5% in the assay with HS 578T breast.
For the molecule `CC12CCC3c4ccccc4CCC3(CO1)C2` (centres undefined), the growth in the assay with SR leukemia was 99.1%; in the assay with RPMI-8226 leukemia, 97.1%; in the assay with OVCAR-8 ovarian, 103%; in the assay with OVCAR-5 ovarian, 96.3%; in the assay with OVCAR-4 ovarian, 108%; with SK-OV-3 ovarian it was 98.3%. Besides, the growth in the assay on IGROV1 ovarian was 121%; with OVCAR-3 ovarian, 115%; with HS 578T breast, 93.5%.
With `O=C(O)[C@@H]1c2ccccc2-c2ccccc2[C@H]1C(=O)O`, the growth with SR leukemia is 116%; in the assay with RPMI-8226 leukemia, 100%; in the assay on OVCAR-8 ovarian, 78.4%; with OVCAR-5 ovarian, 83.2%; in the assay on OVCAR-4 ovarian, 98%; in the assay on SK-OV-3 ovarian, 103%. In addition, the growth in the assay with IGROV1 ovarian is 80.7%; with OVCAR-3 ovarian, 104%; in the assay with HS 578T breast it was 94.3%; in the assay on NCI/ADR-RES ovarian, 95.4%.
For the molecule `O=C1CC(N2C(=O)/C(=C/C(Cl)=C\c3ccc([N+](=O)[O-])cc3)SC2=S)C(=O)N1c1ccc(Cl)cc1` (centres undefined), the growth was 4.86% (active) in the assay on SR leukemia; -1.96% (active) in the assay with RPMI-8226 leukemia; 15.7% in the assay with OVCAR-8 ovarian; 40.6% with OVCAR-5 ovarian; 9.19% (active) in the assay on OVCAR-4 ovarian; 99.2% with SK-OV-3 ovarian. For the same molecule, the growth with IGROV1 ovarian was 10.2%; with OVCAR-3 ovarian it was -35.4% (active); in the assay with HS 578T breast it was 21.7%; with NCI/ADR-RES ovarian it was 8.17% (active).
For `N#Cc1c(-c2ccc(Cl)cc2)nc(NN=Cc2cccc(O)c2)nc1N1CCOCC1`, the growth was 4.7% (active) with SR leukemia; 37.4% in the assay on RPMI-8226 leukemia; 65.4% with OVCAR-8 ovarian; 97.4% in the assay with OVCAR-5 ovarian; 72.4% in the assay with OVCAR-4 ovarian; 98% with SK-OV-3 ovarian. In addition, the values for the growth with IGROV1 ovarian, with OVCAR-3 ovarian and in the assay on HS 578T breast were 64.9%, 77.7% and 89.4%, respectively.
